Laboratory results published in PubChem BioAssay (EPA / NIEHS).
“And” between values parts separate entries of the source, which are not always exact repeats. Equal values may be shown once. A structure can be active in one record and inactive in another. The source made the active and inactive calls. Rule for the calls: active = hit-call score of the fitted dose curve at least 0.9, where 1 is the maximum; inactive = score below 0.9.

Tests used:
[1] = ATG_E_Box_CIS: Attagene CIS-FACTORIAL HepG2 Assay for human Enhancer Box (E-box) (AID 2282936); conditions: HepG2 E-box cis-reporter transcription, actives raise or lower the signal
Summary of the method: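 Fluorescent reporter fragments separated by capillary electrophoresis gave the signal; mRNA came from HepG2 cells transfected with cis-element reporters and treated 24 h. Curves fitted bidirectionally relative to DMSO controls.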

[2] = ATG_M_61_CIS: Attagene CIS-FACTORIAL HepG2 Assay for M61 Transcription Factor (Internal Marker) (AID 2282937); conditions: HepG2 Attagene CIS-FACTORIAL M61 internal marker reporter; actives raise or lower the signal
Summary of the method: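 Human liver HepG2, transient MRTU transfection (cis promoter elements), 24 h compound. Total RNA → oligo(dT) RT → PCR → FAM label → HpaI → CE. Internal background marker; bidirectional fitting, DMSO = baseline.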

[3] = ATG_EGR_CIS: Attagene CIS-FACTORIAL HepG2 Assay for human Early Growth Response 1 (EGR1) (AID 2282938); conditions: HepG2 Attagene CIS-FACTORIAL EGR reporter mRNA; actives raise or lower the signal
Summary of the method: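 Transient transfection of human HepG2 with multiple cis-regulated reporter units, chemical exposure 24 h, total RNA isolated. Reverse transcription, PCR, fluorescent labelling and capillary electrophoresis quantify reporter transcripts; activity fitted bidirectionally against DMSO.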

[4] = ATG_M_19_CIS: Attagene CIS-FACTORIAL HepG2 Assay for M19 Transcription Factor (Internal Marker) (AID 2282939); conditions: HepG2 Attagene CIS-FACTORIAL M19 internal marker reporter; actives raise or lower the signal
Summary of the method: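 Signals come from fluorescence of labelled reporter-specific PCR fragments resolved by capillary electrophoresis, following 24 h treatment of HepG2 cells transfected with cis-promoter reporter units; activity was fitted in both directions relative to DMSO.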

[5] = ATG_ERE_CIS: Attagene CIS-FACTORIAL HepG2 Assay for Estrogen Response Element (ERE) (AID 2282940); conditions: HepG2 ERE cis-reporter, Attagene RNA transcript; actives raise or lower the signal
Summary of the method: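 Fluorescence of capillary-separated, FAM-labelled reporter cDNA fragments indicates reporter mRNA levels in HepG2 cells exposed to chemicals for 24 h. Transient transfection with cis-regulated units; data fitted in both directions against DMSO.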

[6] = ATG_Ets_CIS: Attagene CIS-FACTORIAL HepG2 Assay for human Erythroblast Transformation Specific (ETS) (AID 2282941); conditions: HepG2 ETS cis-reporter transcription, actives raise or lower the signal
Summary of the method: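 Multiplexed reporter transcript profiling: HepG2, 24 h treatment, total RNA to cDNA, PCR, 6-FAM labelling, HpaI cut, capillary electrophoresis. Gain- or loss-of-signal fitted against DMSO.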

[7] = biological target: Hepatocyte nuclear factor 3-beta (Homo sapiens) (UniProt Q9Y261); assay: ATG_FoxA2_CIS: Attagene CIS-FACTORIAL HepG2 Assay for human Forkhead box A2 (FOXA2) (AID 2282942); conditions: HepG2 cis-reporter transcription factor activity, 24 h; actives raise or lower the signal
Summary of the method: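 Transient MRTU transfection of HepG2 liver cells; 24 h treatment; total RNA → oligo(dT) RT → PCR → FAM primer extension → HpaI cut → CE. Bidirectional fit vs DMSO.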

[8] = ATG_FoxO_CIS: Attagene CIS-FACTORIAL HepG2 Assay for human Forkhead box O (FoxO) (AID 2282943); conditions: HepG2 Attagene cis-reporter, FoxO element, mRNA; actives raise or lower the signal
Summary of the method: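 Endogenous transcription factor activity read from multiplexed cis-promoter reporter transcripts in transiently transfected HepG2, 24 h after dosing. Reporter RNA measured via RT-PCR plus capillary electrophoresis of FAM-labeled products; gain or loss relative to DMSO.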

[9] = ATG_GATA_CIS: Attagene CIS-FACTORIAL HepG2 Assay for human GATA Binding Protein (AID 2282944); conditions: HepG2 GATA cis-element reporter, Attagene multiplex mRNA; actives raise or lower the signal
Summary of the method: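 After transfecting HepG2 cells with multiple cis-regulated reporter units, chemicals are dosed for 24 h; isolated RNA undergoes RT-PCR and fluorescent labeling before capillary electrophoresis, with activity expressed against DMSO.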

[10] = ATG_GLI_CIS: Attagene CIS-FACTORIAL HepG2 Assay for human Zinc Finger Protein GLI1 (AID 2282945); conditions: HepG2, Attagene cis-factorial reporter mRNA, GLI element; actives raise or lower the signal
Summary of the method: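 Bidirectional curve fits relative to DMSO, using reporter mRNA levels from RT-PCR plus capillary electrophoresis. Cells were HepG2 transiently carrying cis-regulated reporter constructs, harvested 24 h after dosing.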

[11] = biological target: Bile acid receptor (Homo sapiens) (UniProt Q96RI1); assay: ATG_IR1_CIS: Attagene CIS-FACTORIAL HepG2 Assay for human Nuclear Receptor Subfamily 1 Group H Member 4 (NR1H4), IR1 submotif (AID 2282946); conditions: IR1 reporter transcription, actives raise or lower the signal
Summary of the method: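 HepG2 cells transiently transfected with multiplexed cis-element reporter units read endogenous transcription factor activity. After 24 h compound exposure, reporter mRNA was quantified by RT-PCR, fluorescent labelling, HpaI digestion and capillary electrophoresis; bidirectional fitting versus DMSO baseline.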

[12] = ATG_GRE_CIS: Attagene CIS-FACTORIAL HepG2 Assay for human Glucocorticoid Response Elements (GRE) (AID 2282947); conditions: HepG2 GRE cis-reporter, Attagene multiplex mRNA; actives raise or lower the signal
Summary of the method: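 Multiplexed cis-reporter mRNA induction, HepG2, 24 h post-dose. RT-PCR, FAM-labelled, HpaI-digested amplicons by CE. Bidirectional fit vs DMSO.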

[13] = ATG_ISRE_CIS: Attagene CIS-FACTORIAL HepG2 Assay for human Interferon Regulatory Factor 1 (IRF1) binding to an Interferon-Stimulated Response Element (ISRE) (AID 2282948); conditions: HepG2 ISRE cis-reporter (Attagene), mRNA transcription readout; actives raise or lower the signal
Summary of the method: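 Signal reflects induction or loss of ISRE-linked reporter mRNA in transiently transfected HepG2 cells after a 24 h treatment, detected by fluorescent RT-PCR fragments on capillary electrophoresis and normalised to DMSO.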

[14] = ATG_M_32_CIS: Attagene CIS-FACTORIAL HepG2 Assay for M32 Transcription Factor (Internal Marker) (AID 2282949); conditions: HepG2 Attagene cis-factorial M32 reporter, mRNA; actives raise or lower the signal;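 note: background control marker of the multiplexed CIS panel rather than a real target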
Summary of the method: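 Using DMSO as baseline, bidirectional curve fits were applied to reporter mRNA signals. These came from transiently transfected HepG2 cells exposed for 24 h, with RNA analysed by RT-PCR, FAM primer extension, HpaI digestion and CE.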

[15] = ATG_M_06_CIS: Attagene CIS-FACTORIAL HepG2 Assay for M06 Transcription Factor (Internal Marker) (AID 2282950); conditions: HepG2 Attagene CIS-FACTORIAL M06 internal marker reporter; actives raise or lower the signal
Summary of the method: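 HepG2 liver cells, 24 h exposure. Reporter transcripts from transfected cis-element constructs quantified by RT-PCR/capillary electrophoresis fluorescence. Bidirectional curve fit against DMSO.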

[16] = biological target: Hypoxia-inducible factor 1-alpha (Homo sapiens) (UniProt Q16665); assay: ATG_HIF1a_CIS: Attagene CIS-FACTORIAL HepG2 Assay for human Hypoxia Inducible Factor 1 (HIF1A) (AID 2282951); conditions: HepG2 Attagene cis-factorial HIF1a reporter transcription; actives raise or lower the signal
Summary of the method: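 Transient MRTU transfection of human HepG2 liver cells, 24 h compound treatment, then total RNA isolation, oligo(dT) reverse transcription, PCR amplification, fluorescent labelling and capillary electrophoresis of reporter fragments. Gain or loss relative to DMSO.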

[17] = biological target: Hepatocyte nuclear factor 6 (Homo sapiens) (UniProt Q9UBC0); assay: ATG_HNF6_CIS: Attagene CIS-FACTORIAL HepG2 Assay for human Hepatocyte Nuclear Factor 6 (HNF6) (AID 2282952); conditions: HepG2 Attagene cis-factorial HNF6 reporter transcription; actives raise or lower the signal
Summary of the method: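 First, HepG2 cells were transfected with the multiplexed cis reporter library and dosed with chemical for 24 h. Next, RNA was reverse-transcribed, PCR-amplified and fluorescently labelled. Finally, HpaI-digested fragments were read by capillary electrophoresis.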

[18] = biological target: Heat shock factor protein 1 (Homo sapiens) (UniProt Q00613); assay: ATG_HSE_CIS: Attagene CIS-FACTORIAL HepG2 Assay for human Heat Shock Transcription Factor 1 (HSE) (AID 2282953); conditions: HepG2 HSE cis-reporter, Attagene RNA transcription; actives raise or lower the signal
Summary of the method: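 Endogenous transcription factor activity captured via cis-promoter reporter units transfected into HepG2; treatment lasted 24 h. Fluorescence intensity of reporter fragments analysed with bidirectional curve fitting, DMSO baseline.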

[19] = ATG_MRE_CIS: Attagene CIS-FACTORIAL HepG2 Assay for human Metal Responsive Element (MRE) (AID 2282954); conditions: HepG2 MRE cis-reporter transcription, Attagene multiplex; actives raise or lower the signal
Summary of the method: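 Multiplexed cis-reporter assay in human HepG2 liver cells, 24 h incubation with test chemical. Reporter transcripts measured by RT-PCR and capillary electrophoresis; values from bidirectional curve fitting versus DMSO.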

[20] = ATG_PBREM_CIS: Attagene CIS-FACTORIAL HepG2 Assay for human Phenobarbital-responsive Enhancer Module (PBREM) (AID 2282955); conditions: HepG2 PBREM cis-reporter, Attagene multiplexed transcription; actives raise or lower the signal
Summary of the method: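 Endogenous transcription factors in human liver HepG2 cells drive a PBREM cis-element reporter, whose transcript level after 24 h treatment is quantified by RT-PCR with capillary electrophoresis; activity fitted in both directions against DMSO.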

Measured: AC50

Sequence of Hypoxia-inducible factor 1-alpha (Homo sapiens) (Q16665 whole entry, looked up, the tested form may be a part): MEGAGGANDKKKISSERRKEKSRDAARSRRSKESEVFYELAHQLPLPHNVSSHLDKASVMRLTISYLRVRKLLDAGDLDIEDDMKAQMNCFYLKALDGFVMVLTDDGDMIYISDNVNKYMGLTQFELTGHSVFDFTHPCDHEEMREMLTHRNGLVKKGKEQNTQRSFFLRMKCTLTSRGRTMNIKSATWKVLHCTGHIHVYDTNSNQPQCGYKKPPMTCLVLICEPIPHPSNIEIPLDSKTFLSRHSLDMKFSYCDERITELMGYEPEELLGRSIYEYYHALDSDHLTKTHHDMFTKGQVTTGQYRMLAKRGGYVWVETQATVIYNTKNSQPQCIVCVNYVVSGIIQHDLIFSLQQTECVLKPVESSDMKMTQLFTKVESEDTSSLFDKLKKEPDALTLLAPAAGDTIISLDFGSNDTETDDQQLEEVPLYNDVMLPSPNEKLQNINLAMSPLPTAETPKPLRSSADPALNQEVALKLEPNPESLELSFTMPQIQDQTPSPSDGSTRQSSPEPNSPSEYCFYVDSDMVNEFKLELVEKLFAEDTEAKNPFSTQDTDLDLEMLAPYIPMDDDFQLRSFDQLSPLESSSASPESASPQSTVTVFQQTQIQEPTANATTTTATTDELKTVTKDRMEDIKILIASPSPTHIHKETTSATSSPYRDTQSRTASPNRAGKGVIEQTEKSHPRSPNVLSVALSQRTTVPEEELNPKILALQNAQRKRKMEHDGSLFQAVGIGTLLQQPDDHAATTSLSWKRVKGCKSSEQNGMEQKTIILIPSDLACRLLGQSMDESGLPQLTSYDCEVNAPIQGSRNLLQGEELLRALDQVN
Sequence of Heat shock factor protein 1 (Homo sapiens) (Q00613 whole entry, looked up, the tested form may be a part): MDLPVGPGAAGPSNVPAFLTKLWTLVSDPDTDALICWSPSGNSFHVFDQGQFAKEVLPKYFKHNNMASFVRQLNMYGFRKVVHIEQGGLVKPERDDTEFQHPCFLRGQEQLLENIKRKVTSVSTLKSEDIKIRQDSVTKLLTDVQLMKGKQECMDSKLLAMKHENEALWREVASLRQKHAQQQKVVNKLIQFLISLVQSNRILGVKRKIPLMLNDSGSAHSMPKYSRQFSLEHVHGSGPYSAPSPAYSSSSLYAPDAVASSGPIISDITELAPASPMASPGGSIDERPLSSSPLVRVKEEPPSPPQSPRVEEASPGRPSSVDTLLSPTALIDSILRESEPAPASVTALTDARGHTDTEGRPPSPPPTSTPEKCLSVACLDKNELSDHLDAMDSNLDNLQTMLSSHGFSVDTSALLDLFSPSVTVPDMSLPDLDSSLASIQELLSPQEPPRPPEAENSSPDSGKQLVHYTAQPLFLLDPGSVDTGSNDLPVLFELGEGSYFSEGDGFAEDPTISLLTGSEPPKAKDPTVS
Sequence of Bile acid receptor (Homo sapiens) (Q96RI1 whole entry, looked up): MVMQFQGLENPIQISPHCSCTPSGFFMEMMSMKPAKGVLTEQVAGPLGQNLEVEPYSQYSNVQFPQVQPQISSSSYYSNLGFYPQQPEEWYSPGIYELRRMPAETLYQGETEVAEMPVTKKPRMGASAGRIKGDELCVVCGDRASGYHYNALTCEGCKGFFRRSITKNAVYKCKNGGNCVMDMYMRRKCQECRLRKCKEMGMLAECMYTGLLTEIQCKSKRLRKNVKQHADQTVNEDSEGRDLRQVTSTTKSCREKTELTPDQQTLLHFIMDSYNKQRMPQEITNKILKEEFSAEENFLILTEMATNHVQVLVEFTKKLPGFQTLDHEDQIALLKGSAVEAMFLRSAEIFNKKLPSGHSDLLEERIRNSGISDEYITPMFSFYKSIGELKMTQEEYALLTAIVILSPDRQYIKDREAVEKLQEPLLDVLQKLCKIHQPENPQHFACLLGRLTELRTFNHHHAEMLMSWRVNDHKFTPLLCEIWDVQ
Sequence of Hepatocyte nuclear factor 3-beta (Homo sapiens) (Q9Y261 whole entry, looked up): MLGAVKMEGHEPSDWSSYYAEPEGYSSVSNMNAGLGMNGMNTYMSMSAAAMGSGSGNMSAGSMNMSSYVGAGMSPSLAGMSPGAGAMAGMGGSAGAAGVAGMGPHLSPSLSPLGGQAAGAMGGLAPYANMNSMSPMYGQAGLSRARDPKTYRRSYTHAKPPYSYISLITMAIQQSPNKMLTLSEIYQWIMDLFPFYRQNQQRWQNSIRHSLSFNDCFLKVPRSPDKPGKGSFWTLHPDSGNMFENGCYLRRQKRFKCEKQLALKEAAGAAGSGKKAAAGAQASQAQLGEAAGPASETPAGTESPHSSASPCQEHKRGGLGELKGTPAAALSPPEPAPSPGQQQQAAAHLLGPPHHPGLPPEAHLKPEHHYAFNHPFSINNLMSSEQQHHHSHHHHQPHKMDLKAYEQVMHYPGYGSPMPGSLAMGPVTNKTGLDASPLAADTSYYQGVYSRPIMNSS
Sequence of Hepatocyte nuclear factor 6 (Homo sapiens) (Q9UBC0 whole entry, looked up, the tested form may be a part): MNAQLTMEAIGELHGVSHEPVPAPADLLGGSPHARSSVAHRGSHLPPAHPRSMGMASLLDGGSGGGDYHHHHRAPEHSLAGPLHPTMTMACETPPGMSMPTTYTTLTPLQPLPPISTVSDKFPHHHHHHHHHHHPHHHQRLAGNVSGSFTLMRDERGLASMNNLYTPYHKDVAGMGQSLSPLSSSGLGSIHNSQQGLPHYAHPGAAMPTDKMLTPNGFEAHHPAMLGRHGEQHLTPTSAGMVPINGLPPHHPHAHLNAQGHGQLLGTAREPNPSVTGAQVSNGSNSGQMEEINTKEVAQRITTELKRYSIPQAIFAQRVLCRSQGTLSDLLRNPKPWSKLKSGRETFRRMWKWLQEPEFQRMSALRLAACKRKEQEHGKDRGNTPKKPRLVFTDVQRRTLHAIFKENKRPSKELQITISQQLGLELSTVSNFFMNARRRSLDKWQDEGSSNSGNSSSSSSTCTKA

CCC[CH2][Sn]([Cl])([CH2]CCC)[CH2]CCC
active: [1] 0.627 µM | [3] 0.659 µM | [11] 13.8 nM | [13] 611 nM | [18] 0.667 µM | [19] 778 nM
inactive: all other assays above

COc1cc(C=O)cc2c1[C@H](COC(N)=O)[C@]1(OC(C)=O)ON2C[C@H]2[C@@H]1N2C(C)=O
active: [1] 0.1 µM | [4] 33.4 µM | [5] 51 µM | [6] 12.4 µM | [7] 62.3 µM | [8] 58.9 µM | [9] 10.8 µM | [13] 540 nM | [16] 0.155 µM | [17] 9.05 µM | [18] 8.4 µM
inactive: [2] | [3] | [10] | [14] | [15] | [19] | [20]

CCC12COCN1COC2
not listed: [11] | [12] | [20]
inactive: all other assays above

C[C@]12C=CC3=C4CCC(=O)C=C4CC[C@H]3[C@@H]1CC[C@@H]2O
active: [3] 25.3 µM | [6] 31.8 µM and 30 µM | [8] 30.2 µM | [11] 760 nM and 26.7 µM and 26.8 µM | [13] 59.8 µM [middle of 4 runs] | [19] 100 µM and 44.5 µM and 52.5 µM
inactive: [1] | [2] | [3] | [4] | [6] | [7] | [8] | [9] | [10] | [11] | [13] | [14] | [15] | [16] | [17] | [18] | [19]

Brc1ccc(Oc2ccccc2)cc1
active: [5] 50.8 µM | [13] 100000 nM
not listed: [11] | [20]
inactive: all other assays above

Nc1ccc(N=Nc2ccccc2)cc1
active: [1] 100 µM | [3] 50.6 µM | [5] 27 µM | [13] 57200 nM | [16] 58.1 µM | [19] 67000 nM
not listed: [20]
inactive: all other assays above

CCCCCCCCCCCCCN1CC(C)OC(C)C1 (stereo not drawn)
not listed: [11] | [20]
inactive: all other assays above
